Results filed as inconclusive are left out. Activity calls are given as the source filed them. Unless noted, the call rests on the fitted dose curve; in most records, active means well fitted curve in either direction with a large enough effect (not every such curve was filed as active); inconclusive means small, poorly fitted or top-dose-only effect, or another doubt; inactive means flat fitted curve, though single readings scatter.
How the values were obtained:
[1] = molecular target: Lysosomal acid glucosylceramidase (Homo sapiens) (UniProt P04062); assay: Glucocerebrosidase-p2 (AID 348; in the data active means potency below about 10 µM; further: potency means the concentration at half of the fitted maximal effect); conditions: purified GBA, blue fluorogenic substrate, 40 min
Chain of Lysosomal acid glucosylceramidase (Homo sapiens) (P04062 whole entry, looked up): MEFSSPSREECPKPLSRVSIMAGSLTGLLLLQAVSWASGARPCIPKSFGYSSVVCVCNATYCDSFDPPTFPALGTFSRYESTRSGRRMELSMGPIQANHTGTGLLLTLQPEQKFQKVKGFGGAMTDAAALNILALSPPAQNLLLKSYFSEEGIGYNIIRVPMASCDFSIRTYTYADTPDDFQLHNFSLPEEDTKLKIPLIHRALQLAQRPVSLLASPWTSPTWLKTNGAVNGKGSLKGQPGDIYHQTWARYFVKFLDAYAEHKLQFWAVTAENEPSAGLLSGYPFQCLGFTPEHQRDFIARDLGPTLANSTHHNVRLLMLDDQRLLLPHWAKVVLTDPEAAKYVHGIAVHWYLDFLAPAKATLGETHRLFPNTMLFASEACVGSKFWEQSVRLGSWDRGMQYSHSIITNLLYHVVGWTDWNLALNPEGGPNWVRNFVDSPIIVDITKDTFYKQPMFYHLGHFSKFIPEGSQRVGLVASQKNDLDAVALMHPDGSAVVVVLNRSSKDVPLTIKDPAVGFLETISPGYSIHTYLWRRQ
Method in brief: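 Compounds titrated from 0.6 nM upwards against 0.2 nM enzyme in pH 5.9 citric acid/KH2PO4, taurocholate, tween-20; blue fluorogenic substrate 80 uM, 40 min room temperature, stopped and read Ex 365/Em 440 for AC50.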

[2] = AP1 Signaling Pathway (AID 357); conditions: ME-180 AP-1-bla reporter, EGF-induced, beta-lactamase ratio, 5 h; at 7.69 µM (top of the series) unless noted;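 further: ME-180 reporter cells stimulated with EGF at its EC50 level; on the % scale 0 is the no-effect control and ±100 the full control effect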
Method in brief: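 Modulation of EGF-driven AP-1 transcription was assessed with a beta-lactamase reporter in ME-180 cells. Compound and EC50 EGF were co-incubated 5 hours at 37 °C before 2.5-hour CCF4 loading at room temperature and dual-emission reading.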

[3] = NFAT Signaling Pathway (AID 444); conditions: Jurkat NFAT-bla M1, carbachol, beta-lactamase ratio, 5 h; at 7.69 µM (top of the series) unless noted;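 further: carbachol stimulus at about its EC50 of 1 µM final; on the % scale 0 is the no-effect control and ±100 the full control effect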
Method in brief: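 Read-out: CCF4 FRET ratio (460 nm/530 nm) after 1 h RT dye loading, used for %activity and AC50 from titration series. Cells: Jurkat NFAT-β-lactamase/M1 line, treated with compound plus 1 uM carbachol for 5 h, 37 °C.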

[4] = Stat Signaling Pathway (AID 446); conditions: ME-180 SIE beta-lactamase reporter, IL-6 stimulated, 5 h; at 7.69 µM (top of the series) unless noted;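 further: ME-180 cervical cancer cells given 40 pM IL-6 alongside compound; SIE-controlled beta-lactamase reporter measured as 460/530 nm FRET emission ratio; on the % scale 0 is the no-effect control and ±100 the full control effect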
Method in brief: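 Reporter line: ME-180 cervical carcinoma, SIE-beta-lactamase. Treatment: compound with 40 pM IL-6, 5 hrs, 37 C, in low-serum OPTI-MEM with 10 mM HEPES pH 7.3. Detection: 460/530 nm fluorescence.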

[5] = molecular target: Glucocorticoid receptor (Homo sapiens) (UniProt P04150); assay: GR-GFP Redistribution (AID 450;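 active means compounds whose dose series gives a full or clear partial fitted curve of increased nuclear translocation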; further: potency means the concentration at half of the fitted maximal effect); conditions: U2OS GR-GFP nuclear translocation, laser cytometry, 2 h
Chain of Glucocorticoid receptor (Homo sapiens) (P04150 whole entry, looked up, the tested form may be a part): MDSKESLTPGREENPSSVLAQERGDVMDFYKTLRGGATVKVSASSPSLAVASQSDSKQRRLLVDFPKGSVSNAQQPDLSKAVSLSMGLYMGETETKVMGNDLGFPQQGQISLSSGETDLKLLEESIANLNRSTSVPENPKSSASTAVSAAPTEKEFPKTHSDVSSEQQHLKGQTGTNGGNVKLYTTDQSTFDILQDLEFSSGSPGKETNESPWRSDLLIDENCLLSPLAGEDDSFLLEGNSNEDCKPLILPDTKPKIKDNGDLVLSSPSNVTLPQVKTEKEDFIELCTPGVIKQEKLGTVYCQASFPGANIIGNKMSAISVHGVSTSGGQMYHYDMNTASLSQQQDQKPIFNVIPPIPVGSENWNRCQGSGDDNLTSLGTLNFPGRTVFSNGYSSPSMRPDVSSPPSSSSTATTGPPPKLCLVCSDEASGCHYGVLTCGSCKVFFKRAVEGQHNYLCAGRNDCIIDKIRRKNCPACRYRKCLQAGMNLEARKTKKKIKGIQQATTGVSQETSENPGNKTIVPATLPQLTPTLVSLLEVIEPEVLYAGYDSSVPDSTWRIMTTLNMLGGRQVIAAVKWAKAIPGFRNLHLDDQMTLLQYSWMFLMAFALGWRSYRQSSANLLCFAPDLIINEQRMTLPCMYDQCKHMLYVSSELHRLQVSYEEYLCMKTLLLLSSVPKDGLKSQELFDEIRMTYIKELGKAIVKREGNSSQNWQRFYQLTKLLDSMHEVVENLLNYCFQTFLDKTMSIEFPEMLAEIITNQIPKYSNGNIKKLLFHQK

[6] = molecular target: Glucocorticoid receptor (Homo sapiens) (UniProt P04150); assay: GR-EFC Redistribution (AID 451; calls by dose curve; further: potency means the concentration at half of the fitted maximal effect); conditions: CHO-K1 GR-EFC translocation, beta-gal luminescence, 2 h
Method in brief: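 Translocation of GR-ED fusion to nuclear EA restores b-gal, read by luminescence after 1 h room-temperature detection. Engineered CHO-K1 biosensor cells, 1,000/well, exposed 2 h at 37 C to titrations up to 46 uM final.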

[7] = molecular target: Mitogen-activated protein kinase 10 (Mus musculus) (UniProt Q61831); assay: JNK3 AlphaScreen Assay (AID 530); conditions: JNK3 lysate, c-Jun phosphorylation; series mostly up to 11.4 µM;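 further: kinase came from lysate of stimulated human HepG2 cells; signal reports phosphorylation of biotinylated GST-cJun 1-79 at Ser73 with 10 µM ATP; on the % scale 0 is the no-effect control and ±100 the full control effect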
Method in brief: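 Compound titrations were preincubated 15 minutes at room temperature with substrate, antibody and pre-activated JNK3-containing HepG2 lysate. Reactions were started with 10 uM ATP and stopped with EDTA-containing bead buffer for AlphaScreen detection.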

[8] = molecular target: 3',5'-cyclic-AMP phosphodiesterase 4B (Homo sapiens) (UniProt Q07343); assay: qHTS Assay for Inhibitors of PDE-IV (AID 607; active means well fitted activation curve with a large enough effect in the main read-out, with a control signal flat, not every such curve was filed as active; further: % of control where 0% means no effect); conditions: HEK293 ACTOne CNG channel cells, membrane potential fluorescence; series mostly up to 22.9 µM
Chain of 3',5'-cyclic-AMP phosphodiesterase 4B (Homo sapiens) (Q07343 whole entry, looked up): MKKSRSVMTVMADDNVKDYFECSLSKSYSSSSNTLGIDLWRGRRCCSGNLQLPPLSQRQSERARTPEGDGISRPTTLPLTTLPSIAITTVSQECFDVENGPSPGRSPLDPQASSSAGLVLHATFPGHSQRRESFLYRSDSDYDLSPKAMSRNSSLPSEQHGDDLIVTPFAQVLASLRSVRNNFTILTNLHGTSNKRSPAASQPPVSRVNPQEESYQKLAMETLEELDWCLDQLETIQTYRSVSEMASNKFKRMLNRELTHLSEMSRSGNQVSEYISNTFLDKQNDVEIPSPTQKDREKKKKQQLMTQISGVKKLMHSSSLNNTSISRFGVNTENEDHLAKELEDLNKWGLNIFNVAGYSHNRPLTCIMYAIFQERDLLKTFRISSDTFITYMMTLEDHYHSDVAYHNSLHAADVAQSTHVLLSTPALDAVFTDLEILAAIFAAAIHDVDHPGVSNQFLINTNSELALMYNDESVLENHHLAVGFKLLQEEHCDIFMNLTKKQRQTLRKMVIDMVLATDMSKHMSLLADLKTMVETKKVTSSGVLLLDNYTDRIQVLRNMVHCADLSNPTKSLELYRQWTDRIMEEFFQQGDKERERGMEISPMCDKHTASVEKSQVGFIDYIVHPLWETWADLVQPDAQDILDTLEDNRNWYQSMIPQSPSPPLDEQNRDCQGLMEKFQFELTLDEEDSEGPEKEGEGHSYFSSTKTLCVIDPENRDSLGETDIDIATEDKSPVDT
Method in brief: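 Cell-based read-out of cAMP via a modified cyclic nucleotide-gated channel and membrane potential dye (535/590 nm) in HEK293 cells expressing PDE4 endogenously. Compounds tested up to 22.9 uM final; 100 uM RO 20-1724 reference.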

C[C@H](CCC(=O)NN)[C@@H]1CC[C@@H]2[C@H]3CC[C@H]4C[C@@H](O)CC[C@@]4(C)[C@@H]3CC[C@]21C
inactive: Potency [1] > 11.4 µM | activity change, negative = inhibition [2] 12.8% | activity change, negative = inhibition [3] 17% | activity, negative = inhibition [4] -5.92% | Potency [5] > 46 µM | Potency [6] > 9.22 µM | Potency [7] | Potency [8]

O=C(O)[C@@H]1[C@@H]2O[C@H]([C@@H](Br)[C@H]2Br)[C@H]1C(=O)O
inactive: Potency [1] > 11.4 µM | activity change, negative = inhibition [2] 7.44% | activity change, negative = inhibition [3] 2.42% | activity, negative = inhibition [4] -2.12% | Potency [5] > 46 µM | Potency [6] > 9.22 µM | Potency [7] | Potency [8]

O=S(=O)(c1ccc2ccccc2c1)N1CCN(S(=O)(=O)c2ccc3ccccc3c2)CC1
inactive: Potency [1] > 11.4 µM | activity change, negative = inhibition [2] -2.95% | activity change, negative = inhibition [3] -5.78% | activity, negative = inhibition [4] 0.106% | Potency [5] > 46 µM | Potency [6] > 9.22 µM | Potency [7] | Potency [8]

CC(C)CN(CC#N)CC(C)C
inactive: Potency [1] > 11.4 µM | activity change, negative = inhibition [2] 6.22% | activity change, negative = inhibition [3] 12.7% | activity, negative = inhibition [4] 5.79% | Potency [5] > 46 µM | Potency [6] > 9.22 µM | Potency [7] | Potency [8]

Cc1c(C)c(C)c(CC2(C)CSC2)c(CC2(C)CSC2)c1C
inactive: Potency [1] > 11.4 µM | activity change, negative = inhibition [2] 10.3% | activity change, negative = inhibition [3] 0.756% | activity, negative = inhibition [4] 6.86% | Potency [5] > 46 µM | Potency [6] > 9.22 µM | Potency [7] | Potency [8]

CC(=O)[C@@]1(N=Nc2ccc(S(N)(=O)=O)cc2)CCOC1=O
inactive: Potency [1] > 11.4 µM | activity change, negative = inhibition [2] -8.54% | activity change, negative = inhibition [3] 5.28% | activity, negative = inhibition [4] 6.55% | Potency [5] > 46 µM | Potency [6] > 9.22 µM | Potency [7] | Potency [8]

N[C@@]1(C(=O)O)CCC[C@@H]1C(=O)O
inactive: Potency [1] > 11.4 µM | activity change, negative = inhibition [2] 6.92% | activity change, negative = inhibition [3] 10.2% | activity, negative = inhibition [4] 9.09% | Potency [5] > 46 µM | Potency [6] > 9.22 µM | Potency [7] | Potency [8]

O=C(O)c1ccc(C(=O)O)c2c(C(=O)O)ccc(C(=O)O)c12
inactive: Potency [1] > 11.4 µM | activity change, negative = inhibition [2] -5.07% | activity change, negative = inhibition [3] 5.59% | activity, negative = inhibition [4] -1.89% | Potency [5] > 46 µM | Potency [6] > 9.22 µM | Potency [7] | Potency [8]

O=C1c2ccccc2C(=O)c2c(Nc3ccc4c5c(cccc35)C(=O)c3ccccc3-4)cccc21
inactive: Potency [1] > 11.4 µM | activity change, negative = inhibition [2] -3.08% | activity change, negative = inhibition [3] 6.45% | activity, negative = inhibition [4] 0.0671% | Potency [5] > 46 µM | Potency [6] > 9.22 µM | Potency [7] | Potency [8]

O=C(O)c1nnsc1-c1ccc(-c2snnc2C(=O)O)cc1
inactive: Potency [1] > 11.4 µM | activity change, negative = inhibition [2] -0.0507% | activity change, negative = inhibition [3] 18.7% | activity, negative = inhibition [4] -0.666% | Potency [5] > 46 µM | Potency [6] > 9.22 µM | Potency [7] | Potency [8]

c1ccc(-c2ccc(-c3ccc(C4=NCCN4)cc3)o2)cc1
inactive: Potency [1] > 11.4 µM | activity change, negative = inhibition [2] 8.2% | activity change, negative = inhibition [3] 9.65% | activity, negative = inhibition [4] 25.4% | Potency [5] > 46 µM | Potency [6] > 9.22 µM | Potency [7] | Potency [8]

COc1ccc2c(C)cc(C)nc2n1
inactive: Potency [1] > 11.4 µM | activity change, negative = inhibition [2] 0.0891% | activity change, negative = inhibition [3] 9.21% | activity, negative = inhibition [4] 8.73% | Potency [5] > 46 µM | Potency [6] > 9.22 µM | Potency [7] | Potency [8]

Cc1cccc2cc3ccc4ccccc4c3cc12
inactive: Potency [1] > 11.4 µM | activity change, negative = inhibition [2] -0.591% | activity change, negative = inhibition [3] -3.47% | activity, negative = inhibition [4] 19.6% | Potency [5] > 46 µM | Potency [6] > 9.22 µM | Potency [7] | Potency [8]

Cc1nc(-c2ccccc2)c(Cc2ccccc2O)c(=O)[nH]1
inactive: Potency [1] > 11.4 µM | activity change, negative = inhibition [2] -9.11% | activity change, negative = inhibition [3] 4.59% | activity, negative = inhibition [4] 0.211% | Potency [5] > 46 µM | Potency [6] > 9.22 µM | Potency [7] | Potency [8]

CC(C)(C)n1nc(C2CC2)cc1NC(=O)Nc1ccc(Cl)cc1
inactive: Potency [1] > 11.4 µM | activity change, negative = inhibition [2] -5.76% | activity change, negative = inhibition [3] 8.66% | activity, negative = inhibition [4] -5.8% | Potency [5] > 46 µM | Potency [6] > 9.22 µM | Potency [7] | Potency [8]

Clc1cccc(Cl)c1C(Nc1nncs1)Nc1nncs1
inactive: Potency [1] > 11.4 µM | activity change, negative = inhibition [2] -1.25% | activity change, negative = inhibition [3] 2.41% | activity, negative = inhibition [4] -3.83% | Potency [5] > 46 µM | Potency [6] > 9.22 µM | Potency [7] | Potency [8]

Nc1nc(N)c(N=Nc2ccc(C(=O)O)c(O)c2)c(N)n1
inactive: Potency [1] > 11.4 µM | activity change, negative = inhibition [2] 2.15% | activity change, negative = inhibition [3] 15.4% | activity, negative = inhibition [4] -2.93% | Potency [5] > 46 µM | Potency [6] > 9.22 µM | Potency [7] | Potency [8]

Source: PubChem BioAssay (NCATS)
